CHO-K1 Ca PAM: counter-screen for M1 PAMs: effect in parental CHO-K1 cells | AID 602247 | ATP EC20, Fluo-8 calcium fluorescence; 0% at ATP EC20, 100% at ATP max | activation, % at 3 µM | hit rate 0.02% among 360,000;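 active means activation above the run cutoff, the mean activation of all test compounds plus 3 SD, cut at about 40% in these data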;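 further: peak over basal fluorescence ratio in a 140 s read after ATP addition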
CHO-K1 Ca antag: nonselective inhibitor or artifact in parental CHO-K1 cells; ATP-induced calcium, Fluo-8 fluorescence; inhibition, % at 3 µM; hit rate 0.6% among 360,000; AID 602250;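 active means inhibition above a per-plate cutoff, the plate's mean sample inhibition plus 3 SD, cut at about 24% in these data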;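 further: 0% = DMSO plus EC80 ATP and 100% = DMSO alone without ATP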
CHRM1 agonist: human M1 muscarinic receptor agonism. activation, % at 3 µM. P11229. CHO-K1 hM1, Fluo-8 calcium fluorescence, agonist mode; 0% DMSO, 100% acetylcholine EC100. hit rate 0.33% among 360,000;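 active means activation above the run's mean compound activation plus 3 SD, cut at about 16% in these data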;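 further: peak over basal fluorescence ratio within a 140 s kinetic read after compound addition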
Target sequence (P11229 whole entry, looked up): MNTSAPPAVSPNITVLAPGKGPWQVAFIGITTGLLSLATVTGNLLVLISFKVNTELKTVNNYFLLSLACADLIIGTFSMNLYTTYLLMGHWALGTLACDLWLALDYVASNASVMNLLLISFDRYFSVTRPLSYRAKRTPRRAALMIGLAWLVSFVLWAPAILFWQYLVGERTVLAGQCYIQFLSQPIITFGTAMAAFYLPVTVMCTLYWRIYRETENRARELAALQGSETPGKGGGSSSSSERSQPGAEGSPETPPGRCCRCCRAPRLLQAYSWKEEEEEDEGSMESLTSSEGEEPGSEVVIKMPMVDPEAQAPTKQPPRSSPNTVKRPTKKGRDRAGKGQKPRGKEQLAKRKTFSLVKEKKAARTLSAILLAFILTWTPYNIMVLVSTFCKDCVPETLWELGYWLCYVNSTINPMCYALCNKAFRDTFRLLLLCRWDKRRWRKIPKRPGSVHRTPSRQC
M1 antag: antagonists of human M1 muscarinic receptor | hit rate 1.3% among 360,000 | CHO-K1 hM1, Fluo-8 calcium fluorescence, ACh EC80 antagonist | inhibition, % at 3 µM | AID 588852;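 active means percent inhibition above its own plate's cutoff, namely the mean of that plate's compound wells plus 3 SD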;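 further: peak over basal fluorescence ratio during 140 s after agonist addition; 0% = ACh EC80 plus DMSO and 100% = DMSO alone without agonist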
CHO-K1 Ca ag: M1 agonist counterscreen hit in parental CHO-K1 cells | activation, % at 3 µM | Fluo-8 calcium fluorescence; scaled to maximal ATP response, vehicle zero | hit rate 0.48% among 360,000; in the data active means activation above about 15%;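 further: untransfected CHO-K1 host cells lacking M1 receptor as counterscreen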
CHRM1 PAM: positive allosteric modulators of human M1 muscarinic receptor; CHO-K1 hM1, Fluo-8 calcium fluorescence, ACh EC20; 0% = ACh EC20, 100% = maximal ACh; P11229; activation, % at 3 µM; hit rate 0.088% among 360,000; AID 588819; in the data active means activation above about 19%, passing the limit was not always enough
Numbers without * were called inactive; . = no result shown; + = active, no number. Only some compounds are listed: those with a hit (about 2.3% of all), similar ones and a draw of the others.

SMILES | CHO-K1 Ca PAM | CHO-K1 Ca antag | CHRM1 agonist | M1 antag | CHO-K1 Ca ag | CHRM1 PAM
CC(=O)c1ccccc1OCCOc1ccccc1C(C)=O | 7 | -5 | -7 | 39* | 2 | -27
Cc1ncc(CN2CCCC(C(=O)Nc3ccc(-c4cccc(F)c4)cc3)C2)n1C (stereo not given) | 1 | 2 | -3 | 32* | 5 | -18
CC(C)(C)CC(C)(C)NC(=O)Nc1cccc([N+](=O)[O-])c1 | -22 | 15 | 1 | 32* | 13 | -17
Cc1ccc(S(=O)(=O)NC(C(=O)Oc2ccc3c(C)c(Cl)c(=O)oc3c2)c2ccccc2)cc1 (stereo not given) | 0 | 0 | -6 | 9 | 0 | -3
COc1ccccc1NC(=O)C1CCCN(S(=O)(=O)c2c(C)noc2C)C1 (stereo not given) | 12 | -15 | -3 | -5 | 2 | 6
CCOC(=O)c1cocc1C(=O)O | -25 | 7 | 1 | 0 | -1 | 9
O=C(COC(=O)c1ccc(S(=O)(=O)N2CCCC2)cc1)Nc1cccc(Br)c1 | -17 | -5 | -4 | 29* | 2 | -17
CN(C)CCNC(=O)C(c1ccccc1)c1ccccc1 | 10 | -1 | -7 | 17 | 0 | -15
CC1(C(=O)NCc2cccc(C(F)(F)F)c2)CCN1Cc1ccc2ccccc2c1 (stereo not given) | 10 | -8 | -8 | 32* | 1 | -19
CCOc1ccccc1N1CC(C(=O)Nc2cc(S(C)(=O)=O)ccc2Cl)CC1=O (stereo not given) | 24 | -3 | -4 | -9 | 3 | 7
c1ccc(CCNCCOc2ccccc2)cc1 | 2 | 6 | 6 | -21 | 15* | 12
Cc1c(Br)c([N+](=O)[O-])nn1CC(=O)Nc1ccc2nc3n(c(=O)c2c1)CCCC3 | 18 | -17 | -14 | -4 | 1 | 0
COc1ccc(C(CNC(=O)c2cc(S(=O)(=O)NCc3ccccc3)ccc2C)N2CCOCC2)cc1 (stereo not given) | -21 | 28* | 3 | -12 | -1 | 20
CCc1nc2ccc(C(=O)NCCCn3ccnc3)cn2c1N(C)CCCc1ccccc1 | 15 | -1 | -7 | 44* | 2 | -26
CCc1cccc(NC(=O)c2ccc(Cn3nc(C)cc3C)o2)c1 | -12 | 24* | -9 | -12 | 0 | 8
CC(C)NC(=O)N1CC(c2ccccc2)C(c2ccc(Cl)cc2)=N1 (stereo not given) | -5 | -3 | -10 | 35* | 0 | -23
Cc1cccc(C)c1OCCNC(=O)OCc1ccccc1 | 19 | -14 | -5 | 1 | 0 | 4
COC(=O)c1ccc(-c2noc(CN3CCCCC3c3nccn3C)n2)cc1 (stereo not given) | -1 | 2 | -14 | 35* | 0 | -34
COc1ccccc1C1NC(=O)NC(C)=C1C(=O)OC1CCC(C)CC1 (stereo not given) | 20 | -7 | -3 | -11 | 0 | 6
Cc1cccc(OCCSc2nc3ccccc3n2CCC(=O)O)c1 | 2 | -4 | -2 | -7 | 0 | 7
CC1CCCC(NC(=O)COC(=O)/C=C/c2ccc(S(=O)(=O)N3CCOCC3)cc2)C1C (stereo not given) | 3 | 3 | -1 | -16 | 19* | 7
COc1ccccc1CNC(=O)C(=O)NCC1CCCN1S(=O)(=O)c1cccs1 (stereo not given) | -12 | 3 | -5 | -7 | 2 | 2
CN(C)CCO[C@@H](c1ccc(Cl)cc1)c1ccccn1 | -21 | 4 | -9 | 44* | 0 | -27
N#CC(C#N)=C1C=C2C=C(N3CCCCCC3)CCC2CC1 (stereo not given) | -14 | 102* | + | 102* | 939* | -33
CC(C)(C)c1ccc(C(=O)NNC(=O)CNC(=O)c2cccs2)cc1 | 9 | -15 | -1 | -13 | 0 | 9
SMILES | CHO-K1 Ca PAM | CHO-K1 Ca antag | CHRM1 agonist | M1 antag | CHO-K1 Ca ag | CHRM1 PAM
COCc1c(C(=O)OCC(=O)N2c3ccccc3CC2C)oc2ccccc12 (stereo not given) | -7 | 24* | -1 | 9 | 0 | 9
COc1cccc(C(=O)N2CCC2(C)C(=O)O)c1 (stereo not given) | 7 | -5 | -2 | -8 | 0 | 6
c1ccc(CCCN2CCOCC2)cc1 | 5 | -13 | -2 | -15 | 1 | 13
O=C(CCC(=O)N1CCOc2ccc(Cl)cc21)N1CCN(c2ccccn2)CC1 | 0 | 4 | -7 | -4 | 1 | 9
N[C@@H](C(=O)N[C@@H]1C(=O)N2C(C(=O)O)=C(Cl)CS[C@H]12)c1ccccc1 | 12 | -1 | 18* | -28 | 1 | -3
CCN(CCO)Cc1csc2c(Br)cccc12 | 18 | -16 | -4 | -41 | 1 | 23*
CCOc1ccc(N2CC(O)=C(c3nc4ccccc4c(=O)[nH]3)C2=N)cc1 | -5 | 7 | -5 | 2 | 0 | -6
CC1CCCCN1CCNC(=O)CC1Oc2ccccc2NC1=O (stereo not given) | 7 | -2 | -13 | 36* | 0 | -24
CCOC(=O)C1(Cc2cccc(OC)c2)CCN(C/C=C/c2ccc(OC)cc2)CC1 | -13 | 20 | -13 | 33* | 4 | -30
CN(C)C(CNC(=O)c1ccc(Br)cc1)c1ccco1 (stereo not given) | 0 | -15 | -10 | 0 | 1 | -3
C#CCN(C[C@H]1[C@H](OC(=O)NCCCCCC)[C@H](OC(=O)NCCCCCC)C[C@@H](C(=O)OC)[C@H]1C(=O)OC)S(=O)(=O)c1ccc(C)cc1 | -8 | 6 | -1 | -13 | 0 | 9
Cc1ccc(NS(=O)(=O)c2ccc(C(=O)N3CCC3)cc2)cc1 | -18 | 7 | 3 | 5 | 3 | -5
CCC(C)NC(=S)NNC(=O)c1ccncc1 (stereo not given) | -14 | 27* | 1 | -10 | -1 | 20
COc1cccc(C(=O)c2c(-c3ccccc3)ncc3cc(OC)c(OC)cc23)c1 | -5 | 7 | -6 | 5 | 1 | -4
O=C(COc1ccc2ccc(=O)oc2c1)Nc1cccc(S(=O)(=O)N2CCCCC2)c1 | -14 | 9 | -1 | 26 | 17* | -13
CCCCCCCCCC[N+](C)(C)CC/C=C1/c2ccccc2Sc2ccc(Cl)cc21 | 0 | -16 | -8 | 83* | 0 | -33
Cc1cc(=O)[nH]c(SCc2cccc(Br)c2)n1 | 3 | -5 | 0 | -43 | 1 | 3
c1ccc(NCn2cncn2)nc1 | -2 | 28* | 0 | -7 | 0 | 4
c1ccc2c(c1)CSc1ccccc1N2 | 4 | 0 | -8 | -15 | 0 | 2
CC1CN(CC(=O)NCc2ccc(Cl)cc2)CC(C)O1 (stereo not given) | 11 | -6 | -4 | -1 | 1 | -1
Cc1ccc2c(c1)NC(=O)C(CC(=O)NCCCN1CCCC1)O2 (stereo not given) | 4 | 9 | -13 | 0 | 3 | 1

Assay outcomes (PubChem)
